tim23-1 inh: growth inhibitors of tim23-1 mutant yeast, primary screen, luminescence, uHTS; S. cerevisiae tim23-1 growth, BacTiter-Glo luminescence, 24 h; inhibition, % at 20 µM; 1.3% of 330,000 active; AID 463212, 2010;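 active = growth inhibition of the mutant yeast at or above 50%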;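 note: temperature-sensitive mutant grown at 25 °C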
TIM10 inh: growth inhibitors of isogenic TIM10 control yeast, primary screen, counter-screen for tim10-1 yeast inhibitor project, luminescence, uHTS; S. cerevisiae TIM10 strain growth, BacTiter-Glo luminescence, 24 h; inhibition, % at 10 µM; 1.4% of 330,000 active; AID 463195, 2010;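 active = inhibition of 40% or more at the single tested concentration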;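 note: wild-type TIM10 isogenic control strain grown at permissive 25 °C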
tim10-1 inh: growth inhibitors of tim10-1 mutant yeast, primary screen, luminescence, uHTS | S. cerevisiae tim10-1 ts strain growth, BacTiter-Glo, 24 h | inhibition, % at 20 µM | 2.2% of 330,000 active;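 active = inhibition of at least 40%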;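 note: mutant grown at 25 °C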
ATG4B inhibitor: ATG4B protease inhibitors, primary screen, biochemical, fluorescence, uHTS; Cysteine protease ATG4B (Homo sapiens), Q9Y4P1; ATG4B cleavage of LC3-PLA2, NBD-HPC fluorescence, 1 h; inhibition, % at 8.33 µM; 0.51% of 340,000 active; AID 504462, 2011; in the data active = inhibition above about 40%
Target sequence (Q9Y4P1 whole entry, looked up): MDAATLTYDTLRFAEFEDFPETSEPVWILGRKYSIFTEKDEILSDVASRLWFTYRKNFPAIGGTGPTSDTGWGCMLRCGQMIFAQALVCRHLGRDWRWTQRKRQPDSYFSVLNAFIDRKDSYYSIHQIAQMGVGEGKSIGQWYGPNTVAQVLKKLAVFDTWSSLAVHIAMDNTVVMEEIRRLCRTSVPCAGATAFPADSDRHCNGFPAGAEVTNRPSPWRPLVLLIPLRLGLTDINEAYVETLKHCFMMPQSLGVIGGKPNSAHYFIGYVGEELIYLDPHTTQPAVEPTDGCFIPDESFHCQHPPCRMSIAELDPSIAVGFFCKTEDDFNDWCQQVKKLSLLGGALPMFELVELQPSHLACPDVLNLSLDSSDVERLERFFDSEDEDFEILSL
SKKanGAS inh: S. pyogenes SKKanGAS growth inhibitors in kanamycin, primary screen, streptokinase expression inhibitor project, SKKanGAS strain, BacTiter-Glo luminescence | 6 h | inhibition, % at 7.5 µM | 1.3% of 300,000 active;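 active = mean replicate score, as percent of positive control median, at least 50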;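 note: strain carries kanamycin resistance gene driven by streptokinase promoter and grows in 40 µg/ml kanamycin; loss of luminescence reflects streptokinase promoter inhibition or plain growth inhibition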
PfHsp90 yeast 2: growth inhibition of PfHsp90-expressing yeast, primary screen, antimalarial PfHsp90 inhibitor project, S. cerevisiae, BacTiter-Glo luminescence, single point, set 2. inhibition, % at 9.4 µM. 0.32% of 310,000 active. BacTiter-Glo ATP, 48 h; yeast lacking PDR1 and PDR3 efflux regulators;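 active = every replicate shows inhibition above about 80%, whatever the replicate mean, limit read from the data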
tim10-1 confirm: growth inhibitors of tim10-1 mutant yeast, confirmation, single concentration, luminescence, S. cerevisiae; inhibition, % at 20 µM; S. cerevisiae tim10-1 ts strain growth, BacTiter-Glo, 24 h; 56% of 7,400 active; AID 463213, 2010; shares compounds with tim10-1 inh;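 active = inhibition of yeast growth at or above a set limit in either of two repeat tests at 20 µM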;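 note: tim10-1 mutant grown at permissive 25 °C to find synthetic lethal compounds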
tim10 confirm: growth inhibitors of wild-type TIM10 yeast, confirmation, counter-screen for tim10-1 synthetic lethality project, single concentration, luminescence, S. cerevisiae | shares compounds with TIM10 inh | S. cerevisiae tim10 strain growth, BacTiter-Glo luminescence, 24 h | inhibition, % at 10 µM | 63% of 4,600 active | AID 463215, 2010;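 active = inhibition of yeast growth at or above a set limit in either of two replicates at 10 µM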; note: this counterscreen used the strain with wild-type TIM10
tim23-1 confirm: tim23-1 mutant yeast growth inhibitors, confirmation, luminescence, single concentration; S. cerevisiae tim23-1 growth, BacTiter-Glo luminescence, 24 h; shares compounds with tim23-1 inh; 83% of 4,400 active; inhibition, % at 20 µM;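 active = inhibition above about 39% in either of two replicate wells at 20 µM, limit read from the data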;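 note: temperature-sensitive tim23-1 mutant grown at 25 °C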
Numbers stand for hits. Sampled rows, rich in hits. Any-hit rate of the full collection: about 4.7%.

Results for O=[N+]([O-])c1ccc(C=Nc2cccc3ccccc23)s1 ?
tim23-1 inh: 79; TIM10 inh: inactive; tim10-1 inh: 77; ATG4B inhibitor: inactive; SKKanGAS inh: inactive; PfHsp90 yeast 2: 103; tim10-1 confirm: 77; tim23-1 confirm: 70

Results for COC(=O)c1cc(S(=O)(=O)Nc2ccsc2C(=O)OC)oc1C ?
tim23-1 inh: inactive; TIM10 inh: inactive; tim10-1 inh: inactive; ATG4B inhibitor: inactive; SKKanGAS inh: inactive; PfHsp90 yeast 2: inactive

Results for S=C(Nc1ccc2nsnc2c1)NC1CCCCC1 ?
tim23-1 inh: 53.3; TIM10 inh: 53.9; tim10-1 inh: 52.8; ATG4B inhibitor: inactive; SKKanGAS inh: inactive; PfHsp90 yeast 2: inactive; tim10-1 confirm: 33.2; tim10 confirm: inactive; tim23-1 confirm: 56.5

How did CCN(CC)S(=O)(=O)c1ccc2c(c1)nc(-c1ccccn1)n2C do in these assays?
tim23-1 inh: inactive; TIM10 inh: inactive; tim10-1 inh: inactive; ATG4B inhibitor: inactive; SKKanGAS inh: inactive; PfHsp90 yeast 2: inactive

How did N#C/C(=C\c1ccccc1C(F)(F)F)C(=O)Nc1ccccc1 do in these assays?
tim23-1 inh: 52; TIM10 inh: 73; tim10-1 inh: 57; ATG4B inhibitor: inactive; SKKanGAS inh: inactive; PfHsp90 yeast 2: inactive; tim10-1 confirm: 58; tim10 confirm: 61; tim23-1 confirm: 63

What do the screens show for `FC(F)(F)c1nnc(-c2ccccc2)nc1Sc1ccc(Cl)cc1`?
tim23-1 inh: 62; TIM10 inh: inactive; tim10-1 inh: 51; ATG4B inhibitor: inactive; SKKanGAS inh: inactive; PfHsp90 yeast 2: inactive; tim10-1 confirm: 49; tim23-1 confirm: 47

Results for S=C(Nc1ccc(Br)cc1)N1CCCC1 ?
tim23-1 inh: inactive; TIM10 inh: inactive; tim10-1 inh: inactive; ATG4B inhibitor: inactive; SKKanGAS inh: inactive; PfHsp90 yeast 2: inactive

What do the screens show for `COCCN(C(=S)Nc1cc(C)cc(C)c1)C(C)c1cccs1` (stereo not given)?
tim23-1 inh: inactive; TIM10 inh: inactive; tim10-1 inh: inactive; ATG4B inhibitor: inactive; SKKanGAS inh: inactive; PfHsp90 yeast 2: inactive

Results for CN1C(=O)/C(=C/c2cc3c(cc2Br)OCO3)NC1=S ?
tim23-1 inh: inactive; TIM10 inh: inactive; tim10-1 inh: inactive; ATG4B inhibitor: inactive; SKKanGAS inh: inactive; PfHsp90 yeast 2: inactive

Results for O=C(Nc1ccc2c(c1)OCCO2)NC12CC3CC(CC(C3)C1)C2 ?
tim23-1 inh: 58.9; TIM10 inh: 46.7; tim10-1 inh: 50.6; ATG4B inhibitor: inactive; SKKanGAS inh: inactive; PfHsp90 yeast 2: inactive; tim10-1 confirm: 43.2; tim10 confirm: inactive; tim23-1 confirm: 42.6

What do the screens show for `NC(=O)c1cc(Cc2ccccc2)sc1NC(=O)c1ccco1`?
tim23-1 inh: 60; TIM10 inh: 40; tim10-1 inh: 50; ATG4B inhibitor: inactive; SKKanGAS inh: inactive; PfHsp90 yeast 2: inactive; tim10-1 confirm: 48; tim10 confirm: inactive; tim23-1 confirm: 73

Results for O=C(CCSc1ccc(Br)cc1)c1ccc(O)cc1 ?
tim23-1 inh: 62; TIM10 inh: inactive; tim10-1 inh: 50; ATG4B inhibitor: inactive; SKKanGAS inh: inactive; PfHsp90 yeast 2: 97; tim10-1 confirm: 49; tim23-1 confirm: 74

How did CC(=O)N(/N=C1\Sc2ccccc2C1=O)c1ccccc1 do in these assays?
ATG4B inhibitor: inactive; PfHsp90 yeast 2: inactive

What do the screens show for `CN(C)CCNC(=O)c1cc(Br)ccc1Cl`?
tim23-1 inh: inactive; TIM10 inh: inactive; tim10-1 inh: inactive; ATG4B inhibitor: inactive; SKKanGAS inh: inactive; PfHsp90 yeast 2: inactive

How did Cc1ccc(C)c(NC(=O)CSc2ccc(-c3cccs3)nn2)c1 do in these assays?
tim23-1 inh: inactive; TIM10 inh: inactive; tim10-1 inh: inactive; ATG4B inhibitor: inactive; SKKanGAS inh: inactive; PfHsp90 yeast 2: inactive

How did Cc1ccc(C(=O)N/N=C/c2ccc([N+](=O)[O-])s2)cc1 do in these assays?
tim23-1 inh: inactive; TIM10 inh: inactive; tim10-1 inh: inactive; ATG4B inhibitor: inactive; SKKanGAS inh: inconclusive; PfHsp90 yeast 2: inactive

How did COc1cc(-c2noc(CCCC(=O)Nc3ccc(C(N)=O)cc3)n2)cc(OC)c1OC do in these assays?
tim23-1 inh: inactive; TIM10 inh: inactive; tim10-1 inh: inactive; ATG4B inhibitor: inactive; SKKanGAS inh: inactive

How did N#C/C(=C/c1ccc(N2CCCCCC2)o1)c1ccc(F)cc1 do in these assays?
tim23-1 inh: 60; TIM10 inh: 42; tim10-1 inh: 62; ATG4B inhibitor: inactive; SKKanGAS inh: 65; PfHsp90 yeast 2: inactive; tim10-1 confirm: inactive; tim10 confirm: 58; tim23-1 confirm: 69

What do the screens show for `Clc1cccc(CN2CCc3c([nH]c4ccccc34)C2)c1Cl`?
tim23-1 inh: inactive; TIM10 inh: 60; tim10-1 inh: 72; ATG4B inhibitor: inactive; SKKanGAS inh: inactive; PfHsp90 yeast 2: inactive; tim10-1 confirm: 66; tim10 confirm: 66

Results for Cc1cc(C)nc(/N=c2/ssnc2Cl)c1 ?
tim23-1 inh: 91.4; TIM10 inh: 77.1; tim10-1 inh: 81.0; ATG4B inhibitor: inactive; SKKanGAS inh: inactive; tim10-1 confirm: 82.5; tim10 confirm: 94.7; tim23-1 confirm: 67.9

How did Cc1[nH]nc2c1C(c1cc(Br)cs1)C(C#N)=C(N)O2 (stereo not given) do in these assays?
tim23-1 inh: 60.9; TIM10 inh: inactive; tim10-1 inh: 52.5; ATG4B inhibitor: inactive; SKKanGAS inh: inactive; PfHsp90 yeast 2: inactive; tim10-1 confirm: 35.5; tim23-1 confirm: 45.3

What do the screens show for `COC(=O)c1cc(=O)n(-c2ccc(F)cc2)c(=Nc2ccc(F)cc2)s1`?
tim23-1 inh: 67; TIM10 inh: 54; tim10-1 inh: 56; ATG4B inhibitor: inactive; SKKanGAS inh: inactive; PfHsp90 yeast 2: 125; tim10-1 confirm: 57; tim10 confirm: 55; tim23-1 confirm: 44

Source: PubChem BioAssay (several laboratories)
